Reference: the supplement of paper PMC11732987, “Enantioselective OTUD7B fragment discovery through chemoproteomics screening and high-throughput optimisation” (Communications Chemistry, 2025)

Tests used:
Experiment in all cases: log2 ratio of Biotin-Ahx-Ub-VS probe labelling (fragment/DMSO); higher = less target engagement (more negative = stronger competition), active = hit call of the paper (q ≤ 0.05, log2 ratio ≤ -1)
Details in all cases: compound concentration: 200 uM; treatment time: 3 h
USP34 = USP34 (UniProt Q70CQ2)
Sequence of USP34 (Q70CQ2 whole entry, the tested form may be a part): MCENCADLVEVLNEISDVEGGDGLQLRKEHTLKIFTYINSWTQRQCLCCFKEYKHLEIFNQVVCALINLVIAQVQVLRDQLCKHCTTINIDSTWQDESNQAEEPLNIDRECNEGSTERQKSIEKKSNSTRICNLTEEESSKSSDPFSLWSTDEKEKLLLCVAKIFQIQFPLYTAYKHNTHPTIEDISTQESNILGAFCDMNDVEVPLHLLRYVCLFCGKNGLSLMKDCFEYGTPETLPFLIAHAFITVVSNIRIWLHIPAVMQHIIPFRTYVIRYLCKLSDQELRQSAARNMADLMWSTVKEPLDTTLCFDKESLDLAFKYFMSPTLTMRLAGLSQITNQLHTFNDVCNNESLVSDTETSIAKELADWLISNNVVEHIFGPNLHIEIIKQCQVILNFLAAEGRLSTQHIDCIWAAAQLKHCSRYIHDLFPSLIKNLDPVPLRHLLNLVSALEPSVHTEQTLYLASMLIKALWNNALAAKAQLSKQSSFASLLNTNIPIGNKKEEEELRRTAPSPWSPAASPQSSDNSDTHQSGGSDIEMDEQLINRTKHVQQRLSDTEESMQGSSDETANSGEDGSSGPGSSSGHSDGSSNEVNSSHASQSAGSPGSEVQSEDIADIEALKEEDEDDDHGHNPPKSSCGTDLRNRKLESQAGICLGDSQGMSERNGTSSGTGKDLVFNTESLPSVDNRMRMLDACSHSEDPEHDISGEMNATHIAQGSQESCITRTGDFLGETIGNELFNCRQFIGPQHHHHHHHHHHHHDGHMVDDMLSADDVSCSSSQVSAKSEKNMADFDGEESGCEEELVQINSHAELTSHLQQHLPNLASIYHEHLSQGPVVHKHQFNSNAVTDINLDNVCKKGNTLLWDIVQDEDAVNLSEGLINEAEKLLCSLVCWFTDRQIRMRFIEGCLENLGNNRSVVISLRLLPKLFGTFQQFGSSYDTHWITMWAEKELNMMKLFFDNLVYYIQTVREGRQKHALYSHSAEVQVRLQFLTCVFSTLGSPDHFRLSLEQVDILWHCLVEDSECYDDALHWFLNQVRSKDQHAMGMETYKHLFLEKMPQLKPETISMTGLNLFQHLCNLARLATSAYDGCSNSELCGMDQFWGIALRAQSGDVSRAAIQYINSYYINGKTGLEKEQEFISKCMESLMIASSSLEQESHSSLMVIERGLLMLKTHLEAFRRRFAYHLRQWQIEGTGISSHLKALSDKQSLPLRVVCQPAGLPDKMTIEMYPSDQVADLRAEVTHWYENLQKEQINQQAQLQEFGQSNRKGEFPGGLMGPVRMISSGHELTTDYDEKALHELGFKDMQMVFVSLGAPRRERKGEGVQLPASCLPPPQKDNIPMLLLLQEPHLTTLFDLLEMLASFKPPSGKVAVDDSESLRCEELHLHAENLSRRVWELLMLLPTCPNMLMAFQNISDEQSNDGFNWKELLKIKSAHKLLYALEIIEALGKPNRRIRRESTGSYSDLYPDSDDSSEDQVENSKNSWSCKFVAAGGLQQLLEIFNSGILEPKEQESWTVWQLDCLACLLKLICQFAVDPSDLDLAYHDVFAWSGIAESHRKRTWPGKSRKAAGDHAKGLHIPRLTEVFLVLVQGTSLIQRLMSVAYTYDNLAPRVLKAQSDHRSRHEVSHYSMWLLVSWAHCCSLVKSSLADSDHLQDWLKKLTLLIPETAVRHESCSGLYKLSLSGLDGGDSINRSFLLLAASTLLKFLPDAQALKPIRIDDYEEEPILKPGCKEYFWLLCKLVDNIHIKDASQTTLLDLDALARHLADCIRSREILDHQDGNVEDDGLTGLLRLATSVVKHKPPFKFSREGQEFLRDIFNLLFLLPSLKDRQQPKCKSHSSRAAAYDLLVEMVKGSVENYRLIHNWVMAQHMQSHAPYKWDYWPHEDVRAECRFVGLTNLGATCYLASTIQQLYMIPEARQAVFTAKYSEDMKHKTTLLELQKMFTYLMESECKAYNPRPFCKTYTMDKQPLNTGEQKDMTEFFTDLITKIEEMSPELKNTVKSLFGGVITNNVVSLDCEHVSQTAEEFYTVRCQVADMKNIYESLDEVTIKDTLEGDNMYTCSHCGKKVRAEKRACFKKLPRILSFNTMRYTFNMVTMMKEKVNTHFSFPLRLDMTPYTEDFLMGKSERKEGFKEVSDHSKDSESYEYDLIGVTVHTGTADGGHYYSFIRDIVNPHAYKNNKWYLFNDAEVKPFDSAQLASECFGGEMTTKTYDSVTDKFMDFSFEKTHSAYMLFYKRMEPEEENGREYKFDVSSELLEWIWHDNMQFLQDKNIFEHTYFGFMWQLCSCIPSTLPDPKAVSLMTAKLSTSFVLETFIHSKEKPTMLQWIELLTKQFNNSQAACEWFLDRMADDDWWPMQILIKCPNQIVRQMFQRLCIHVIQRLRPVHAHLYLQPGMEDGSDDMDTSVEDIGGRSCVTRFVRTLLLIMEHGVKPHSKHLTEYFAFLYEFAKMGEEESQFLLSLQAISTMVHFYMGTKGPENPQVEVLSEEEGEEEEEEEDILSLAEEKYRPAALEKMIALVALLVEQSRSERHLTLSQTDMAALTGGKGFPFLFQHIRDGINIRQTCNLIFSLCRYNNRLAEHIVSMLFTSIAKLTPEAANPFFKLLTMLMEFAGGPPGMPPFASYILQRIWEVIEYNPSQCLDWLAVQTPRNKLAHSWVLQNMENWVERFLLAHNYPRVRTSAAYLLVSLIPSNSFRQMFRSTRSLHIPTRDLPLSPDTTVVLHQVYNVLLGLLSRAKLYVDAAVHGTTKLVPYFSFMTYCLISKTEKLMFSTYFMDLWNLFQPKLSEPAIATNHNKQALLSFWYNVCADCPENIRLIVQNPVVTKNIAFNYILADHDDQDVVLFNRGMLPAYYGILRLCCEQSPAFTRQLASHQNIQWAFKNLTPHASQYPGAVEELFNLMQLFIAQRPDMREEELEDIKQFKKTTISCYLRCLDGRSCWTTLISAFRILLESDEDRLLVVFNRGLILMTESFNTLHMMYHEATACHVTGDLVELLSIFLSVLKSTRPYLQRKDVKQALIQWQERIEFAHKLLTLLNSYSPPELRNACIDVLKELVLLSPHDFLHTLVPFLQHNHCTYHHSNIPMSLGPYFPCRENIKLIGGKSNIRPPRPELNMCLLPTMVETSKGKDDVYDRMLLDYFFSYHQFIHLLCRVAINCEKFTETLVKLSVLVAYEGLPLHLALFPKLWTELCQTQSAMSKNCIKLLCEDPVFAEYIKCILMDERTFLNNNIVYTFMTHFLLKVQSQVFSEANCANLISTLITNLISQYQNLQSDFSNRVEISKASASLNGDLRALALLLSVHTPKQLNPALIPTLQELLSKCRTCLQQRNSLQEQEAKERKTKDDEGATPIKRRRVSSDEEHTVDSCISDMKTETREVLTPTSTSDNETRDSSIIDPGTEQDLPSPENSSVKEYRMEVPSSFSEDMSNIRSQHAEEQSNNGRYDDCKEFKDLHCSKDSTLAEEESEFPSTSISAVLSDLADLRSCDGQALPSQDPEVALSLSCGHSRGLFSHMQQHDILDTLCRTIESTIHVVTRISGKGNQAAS
Method in brief: (§1)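 Labelled DUBs from HEK293T lysate were NeutrAvidin-enriched, digested with LysC and trypsin, and run by diaPASEF LC-MS/MS. Before that, each 495 µg sample in Tris/CHAPS/IGEPAL buffer with protease inhibitors was treated in triplicate with fragment at 200 µM or vehicle for 3 h, then with Biotin-Ahx-Ub-VS at 0.5 µM final for 1 h. Values are average log2 ratios of fragment over vehicle by unpaired t-test, based on global-median-normalised Spectronaut label-free quantities from proteins with ≥2 unique peptides.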

USP36 = target: T1, USP36 (UniProt Q9P275)
T1 sequence (whole entry): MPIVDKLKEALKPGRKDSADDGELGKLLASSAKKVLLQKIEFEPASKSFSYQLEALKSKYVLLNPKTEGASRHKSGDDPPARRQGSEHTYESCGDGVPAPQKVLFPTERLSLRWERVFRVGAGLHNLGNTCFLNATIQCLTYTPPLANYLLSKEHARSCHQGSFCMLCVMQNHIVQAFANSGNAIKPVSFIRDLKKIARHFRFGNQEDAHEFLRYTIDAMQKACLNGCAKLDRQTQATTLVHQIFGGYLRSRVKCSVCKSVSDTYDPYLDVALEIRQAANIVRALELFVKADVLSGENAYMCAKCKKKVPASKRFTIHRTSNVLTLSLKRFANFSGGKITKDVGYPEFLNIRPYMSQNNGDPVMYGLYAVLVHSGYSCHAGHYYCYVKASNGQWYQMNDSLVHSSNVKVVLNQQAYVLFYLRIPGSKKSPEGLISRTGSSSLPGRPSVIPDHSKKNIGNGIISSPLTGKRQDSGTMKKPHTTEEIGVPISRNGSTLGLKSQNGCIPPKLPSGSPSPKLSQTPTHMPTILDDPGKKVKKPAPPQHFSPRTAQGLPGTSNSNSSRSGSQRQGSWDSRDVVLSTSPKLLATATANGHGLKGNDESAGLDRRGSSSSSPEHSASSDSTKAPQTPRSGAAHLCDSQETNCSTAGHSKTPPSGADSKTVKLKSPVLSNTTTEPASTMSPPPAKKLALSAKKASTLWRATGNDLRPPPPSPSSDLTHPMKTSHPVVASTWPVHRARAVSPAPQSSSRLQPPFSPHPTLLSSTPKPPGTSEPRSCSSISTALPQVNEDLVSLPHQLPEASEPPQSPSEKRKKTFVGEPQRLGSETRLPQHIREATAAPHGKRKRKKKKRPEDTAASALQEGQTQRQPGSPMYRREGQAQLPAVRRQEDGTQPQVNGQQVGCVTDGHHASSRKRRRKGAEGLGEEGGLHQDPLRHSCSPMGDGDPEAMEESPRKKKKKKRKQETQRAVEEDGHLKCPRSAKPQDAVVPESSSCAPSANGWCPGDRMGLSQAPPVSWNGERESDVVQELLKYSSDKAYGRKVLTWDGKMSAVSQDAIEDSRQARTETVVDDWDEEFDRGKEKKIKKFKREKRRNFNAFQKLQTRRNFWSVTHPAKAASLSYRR
Method in brief: as §1

USP38 = target: T2, USP38 (UniProt Q8NB14)
T2 sequence (whole entry): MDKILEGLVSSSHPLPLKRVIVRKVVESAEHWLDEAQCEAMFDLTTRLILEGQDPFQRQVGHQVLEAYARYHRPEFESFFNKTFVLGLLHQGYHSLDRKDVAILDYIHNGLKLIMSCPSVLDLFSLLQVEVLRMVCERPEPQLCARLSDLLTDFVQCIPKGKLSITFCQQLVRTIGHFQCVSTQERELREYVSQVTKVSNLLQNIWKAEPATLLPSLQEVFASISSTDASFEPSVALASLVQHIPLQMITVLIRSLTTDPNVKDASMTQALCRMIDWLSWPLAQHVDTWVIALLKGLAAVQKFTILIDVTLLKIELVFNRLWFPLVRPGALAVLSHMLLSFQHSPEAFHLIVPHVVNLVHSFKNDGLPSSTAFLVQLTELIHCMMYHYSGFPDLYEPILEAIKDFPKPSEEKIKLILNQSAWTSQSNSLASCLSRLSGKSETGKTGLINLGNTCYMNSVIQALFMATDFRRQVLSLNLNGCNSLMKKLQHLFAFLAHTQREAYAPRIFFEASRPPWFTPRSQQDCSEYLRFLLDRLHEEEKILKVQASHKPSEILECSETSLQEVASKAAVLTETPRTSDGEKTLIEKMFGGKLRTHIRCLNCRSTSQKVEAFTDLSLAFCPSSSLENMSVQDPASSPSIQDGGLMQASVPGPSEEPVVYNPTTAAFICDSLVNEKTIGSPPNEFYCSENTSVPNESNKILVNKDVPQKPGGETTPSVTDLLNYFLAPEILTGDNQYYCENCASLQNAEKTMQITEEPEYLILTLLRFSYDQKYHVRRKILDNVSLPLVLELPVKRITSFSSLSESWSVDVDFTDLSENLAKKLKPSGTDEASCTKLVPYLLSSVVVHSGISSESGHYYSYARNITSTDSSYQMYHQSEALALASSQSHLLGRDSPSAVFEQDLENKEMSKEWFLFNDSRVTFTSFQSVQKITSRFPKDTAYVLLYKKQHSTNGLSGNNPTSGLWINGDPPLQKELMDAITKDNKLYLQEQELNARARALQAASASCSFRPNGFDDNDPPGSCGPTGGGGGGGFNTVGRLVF
Method in brief: as §1

USP39 = target: T3, USP39 (UniProt Q53GS9)
T3 sequence (whole entry): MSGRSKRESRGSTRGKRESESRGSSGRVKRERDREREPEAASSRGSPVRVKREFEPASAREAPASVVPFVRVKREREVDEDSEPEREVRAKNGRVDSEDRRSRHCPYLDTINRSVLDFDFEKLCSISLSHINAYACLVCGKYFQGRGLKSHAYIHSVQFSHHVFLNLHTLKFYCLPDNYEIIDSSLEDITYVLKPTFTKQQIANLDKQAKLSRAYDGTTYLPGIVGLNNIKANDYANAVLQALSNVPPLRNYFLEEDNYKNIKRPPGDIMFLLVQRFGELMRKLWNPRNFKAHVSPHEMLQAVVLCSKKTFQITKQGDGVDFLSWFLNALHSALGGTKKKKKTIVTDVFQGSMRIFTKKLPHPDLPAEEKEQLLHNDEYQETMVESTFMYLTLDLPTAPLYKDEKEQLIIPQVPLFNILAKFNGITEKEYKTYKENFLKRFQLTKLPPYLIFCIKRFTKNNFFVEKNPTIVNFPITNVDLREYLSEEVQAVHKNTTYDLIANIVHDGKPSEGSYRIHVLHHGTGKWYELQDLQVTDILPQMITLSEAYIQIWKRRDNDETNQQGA
Method in brief: as §1

USP4 = target: T4, USP4 (UniProt Q13107)
T4 sequence (whole entry): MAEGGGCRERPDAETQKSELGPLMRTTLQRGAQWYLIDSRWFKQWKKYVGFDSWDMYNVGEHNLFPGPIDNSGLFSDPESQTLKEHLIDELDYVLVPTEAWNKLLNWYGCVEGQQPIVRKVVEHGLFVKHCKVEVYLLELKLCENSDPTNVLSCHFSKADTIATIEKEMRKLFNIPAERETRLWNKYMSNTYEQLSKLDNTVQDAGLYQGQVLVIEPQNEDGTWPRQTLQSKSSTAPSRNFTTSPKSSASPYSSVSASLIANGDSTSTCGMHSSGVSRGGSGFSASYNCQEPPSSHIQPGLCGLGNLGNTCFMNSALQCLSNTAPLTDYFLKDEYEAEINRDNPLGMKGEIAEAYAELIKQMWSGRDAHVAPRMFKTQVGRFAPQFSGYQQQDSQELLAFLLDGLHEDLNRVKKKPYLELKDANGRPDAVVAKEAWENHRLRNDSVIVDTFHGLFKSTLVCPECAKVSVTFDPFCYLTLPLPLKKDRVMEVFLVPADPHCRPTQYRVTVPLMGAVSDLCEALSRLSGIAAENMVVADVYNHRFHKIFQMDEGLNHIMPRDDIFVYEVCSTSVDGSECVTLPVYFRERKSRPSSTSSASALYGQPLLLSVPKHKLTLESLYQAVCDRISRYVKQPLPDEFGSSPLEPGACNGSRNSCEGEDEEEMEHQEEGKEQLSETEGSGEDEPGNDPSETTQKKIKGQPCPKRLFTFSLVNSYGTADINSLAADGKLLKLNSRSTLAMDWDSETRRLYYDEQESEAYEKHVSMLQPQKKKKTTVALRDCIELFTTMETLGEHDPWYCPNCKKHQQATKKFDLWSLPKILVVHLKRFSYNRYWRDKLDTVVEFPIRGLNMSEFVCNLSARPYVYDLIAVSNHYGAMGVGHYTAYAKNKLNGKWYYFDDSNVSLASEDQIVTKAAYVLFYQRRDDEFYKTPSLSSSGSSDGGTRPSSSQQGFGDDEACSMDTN
Method in brief: as §1

Measured: log2 ratio of Biotin-Ahx-Ub-VS probe labelling

CC(O)CC1CCN(C(=O)CCl)CC1 (stereo not given)
inactive: USP34 -0.0285 | USP36 -0.326 | USP38 -0.143 | USP39 -0.0644 | USP4 -0.0429
